In the library only some 3.2% were active in any assay of this set; here they are far more common.
CendR NRP1 mod = NRP-1/CendR interaction modulation; O14786; hit rate 0.85% among 360,000; FAM-RPARPAR peptide binding to NRP-1, fluorescence polarization; AID 602438; inhibition, % at 25 µM;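 active = inhibition or corrected inhibition above about 18%, plus a signal ratio from 0.5 to 1.5, limit read from the data, passing the limit was not always enough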
SKN-1 block = inhibitors of C. elegans SKN-1; C. elegans VP596 Pgst-4::GFP/RFP ratio, acrylamide-induced, 24 h; inhibition, % at 21.8 µM; hit rate 0.49% among 360,000;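 active = interference check ratio from 0.5 to 1.5 plus GFP to RFP signal ratio inhibition reaching or exceeding a fixed threshold, cut at about 30% in these data, passing the limit was not always enough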
MEKK2mut PB1 HTS = signal of MEK5 binding to mutant human MEKK2 PB1 domain; bead flow cytometry, Alexa488-MEK5 binding to MEKK2 mutant; percent response, % at 10 µM; hit rate 0.35% among 290,000; AID 1530; in the data active = percent response above about 24%, passing the limit was not always enough
MEKK2 WT-MEK5 = raises or lowers MEK5 binding to wildtype human MEKK2 PB1 domain. binding response (% of control), % at 10 µM. hit rate 1.1% among 290,000. Q9Y2U5. bead flow cytometry, Alexa488-MEK5 binding to MEKK2 WT; actives lie on both sides; in the data active = binding response below about 67% or above about 130%
MEKK3 PB1 HTS = MEKK3-MEK5 PB1 interaction, increase or decrease | Q99759 | bead-based flow cytometry, Alexa488-MEK5 binding to MEKK3; actives lie on both sides; 0 = blocked by unlabeled MEK5, 100 = vehicle | binding response (% of control), % at 10 µM | hit rate 1.4% among 290,000 | AID 1529;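 active = binding response more than 3 SD above or below the average of its plate-row segment, actives on both sides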;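 also: Alexa488 bead fluorescence after subtracting the streptavidin-only scavenger bead signal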
Target sequence (Q99759 whole entry, looked up): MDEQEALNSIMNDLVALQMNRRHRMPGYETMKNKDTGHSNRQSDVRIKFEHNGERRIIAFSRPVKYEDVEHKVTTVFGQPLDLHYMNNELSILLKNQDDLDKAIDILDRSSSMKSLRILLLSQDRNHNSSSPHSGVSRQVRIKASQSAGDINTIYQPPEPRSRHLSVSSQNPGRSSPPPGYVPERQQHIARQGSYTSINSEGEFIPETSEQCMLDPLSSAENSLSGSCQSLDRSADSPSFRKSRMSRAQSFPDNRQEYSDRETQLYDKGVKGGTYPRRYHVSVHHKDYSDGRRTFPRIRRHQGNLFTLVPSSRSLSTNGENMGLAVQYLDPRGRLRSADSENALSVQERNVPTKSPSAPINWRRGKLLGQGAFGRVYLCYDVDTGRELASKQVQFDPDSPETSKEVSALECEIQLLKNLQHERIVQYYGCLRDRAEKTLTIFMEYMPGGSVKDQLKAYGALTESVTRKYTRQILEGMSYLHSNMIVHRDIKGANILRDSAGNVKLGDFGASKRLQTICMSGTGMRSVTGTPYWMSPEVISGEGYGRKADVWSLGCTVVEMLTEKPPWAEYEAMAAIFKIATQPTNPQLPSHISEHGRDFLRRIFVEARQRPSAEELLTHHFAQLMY
MEKK2wt confirm = raises or lowers MEK5 binding to wildtype human MEKK2, retest | hit rate 2.4% among 5,900 | shares compounds with MEKK3 PB1 HTS | bead flow cytometry, Alexa488-MEK5 binding to MEKK2 WT; actives lie on both sides | binding response (% of control), % at 10 µM; in the data active = binding response below about 16% or above about 210%; inactive = in between
MEKK2mut confirm = signal of MEK5 binding to mutant human MEKK2, retest; percent response, % at 10 µM; shares compounds with MEKK3 PB1 HTS; hit rate 2% among 5,900; bead flow cytometry, Alexa488-MEK5 binding to MEKK2 mutant; in the data active = percent response mostly above about 71%, no sharp cut-off; inactive = mostly below about 38%;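 also: higher means compound restores mutant binding toward wildtype level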
MEKK3 confirm = MEKK3-MEK5 PB1 inhibition, single concentration confirmation; hit rate 1.8% among 5,900; shares compounds with MEKK3 PB1 HTS; binding response (% of control), % at 10 µM; bead flow cytometry, Alexa488-MEK5 binding to MEKK3; hits give low values;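 active = binding response below 72% of control, or above a set upper limit, though filed actives all read lower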;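 also: 100% = DMSO only wells and 0% = binding blocked by excess unlabeled MEK5; lower values mean stronger disruption of MEK5 binding to MEKK3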
Starred values were filed as active, the others as inactive; · = not tested or not shown; [ ] = another dose, or the depositor's remark.

SMILES	CendR NRP1 mod	SKN-1 block	MEKK2mut PB1 HTS	MEKK2 WT-MEK5	MEKK3 PB1 HTS	MEKK2wt confirm	MEKK2mut confirm	MEKK3 confirm
O=C(/C=C/c1ccco1)N(Cc1ccc(F)cc1)C1CCS(=O)(=O)C1 (stereo not drawn)	-1	-1	-17	63*[inhibitor]	59*[inhibitor]	97	-1	98
CN(C(=O)COC(=O)C(Cc1ccccc1)NC(=O)c1ccccc1)c1ccccc1 (stereo not drawn)	4	-5	0	106	134*	101	-8	98
CCOC(=O)/C(C#N)=C/c1ccc(OCC(=O)Nc2ccc(OC)cc2)c(OC)c1	-7	7	4	119	124*	100	0	99
CCSc1nnc(NC(=O)C2Cc3ccccc3CN2S(=O)(=O)CC)s1 (stereo not drawn)	-12	-4	-1	16*[inhibitor]	12*[inhibitor]	99	2	104
COc1ccc(-c2noc(CCC(=O)NCC3CCN(Cc4cccc(C)c4)CC3)n2)cc1	4	-7	39*	143*	116	118	17	101
Cc1ccc(NC(=O)CCC(=O)OCC(=O)c2ccc(Oc3ccc([N+](=O)[O-])cc3)cc2)cc1C	-4	1	·	·	·	·	·	·
CC(=O)Nc1ccccc1C(=O)C(=O)Nc1cccc(C(=O)NCc2ccccc2)c1	4	4	-2	95	96	·	·	·
CC1CCN(CCCNC(=O)c2n[nH]c(=O)c3ccccc23)CC1	-3	-25	1	99	96	·	·	·
CCOc1ccc(=O)n(-c2ccccc2)n1	8	-16	3	102	113	·	·	·
CCOc1ccc2nc(NC(=O)c3ccc(OC)c(S(=O)(=O)N4CCOCC4)c3)sc2c1	0	-5	-5	101	99	·	·	·
Cc1ccc(S(=O)(=O)NCCC(=O)NCCN2CCCCCC2)cc1	-12	8	54*	227*	102	138	7	80
CCCCn1c(N)c(N(CC)C(=O)c2ccco2)c(=O)[nH]c1=O	6	-17	·	·	·	·	·	·
COc1ccc(S(=O)(=O)N2CCC(C(=O)NCCN3CCOCC3)CC2)cc1	16	1	8	103	103	·	·	·
Cc1ccc(-n2nc(-c3ccccc3)cc2Nc2ccccc2N)cc1	1	11	1	113	139*	100	-8	101
O=C(C[n+]1ccc(Cc2ccccc2)cc1)Nc1ccccc1	4	2	64*	125	86	111	3	98
COc1ccc(N2C(=O)C3ON(C4SC(=S)N(C)C4(C)C)C(c4ccc(Cl)cc4)C3C2=O)cc1 (stereo not drawn)	-3	1	0	108	151*	99	-2	98
CCCC(=O)C1=C(O)C(C(=O)OC)C(C)(C)CC1=NCCc1ccc(OC)c(OC)c1 (stereo not drawn)	-9	5	-7	83	72*[inhibitor]	106	5	105
O=c1[nH]c(/C=C\c2ccccc2F)nc(O)c1[N+](=O)[O-]	-5	5	2	98	99	·	·	·
COc1ccc(OCC(=O)Nc2c3c(nn2-c2ccccc2)CS(=O)(=O)C3)cc1	16	5	1	99	101	·	·	·
Nc1n[nH]c2cc(=O)n(-c3cccc(C(F)(F)F)c3)nc12	0	5	-10	89	99	·	·	·
Cc1ccc2[nH]c(=O)c(CN(Cc3cccnc3)Cc3nnnn3CC3CCCO3)cc2c1 (stereo not drawn)	-8	-3	32	121	135*	106	4	106
CC[C@]1(c2cccc(C)c2)C(=O)N(C(=O)OC)N1C(=O)OC	-8	7	59*	66*	105	98	2	102
COC(=O)CCC(=O)Nc1ccc(C)cc1OC(=O)CCC(=O)OC	1	-16	28*	115	114	96	-4	101
O=C(CN1C(=O)NC2(CCCCCC2)C1=O)N1CCC(Cc2ccccc2)CC1	-3	34	-1	3.0*[inhibitor]	3.0*[inhibitor]	99	-4	96
CCCC[C@@H](CNC)NC[C@H](Cc1ccc(O)cc1)NCCc1ccc(OCC)cc1	5	-12	5	153*	103	142	26	102
SMILES	CendR NRP1 mod	SKN-1 block	MEKK2mut PB1 HTS	MEKK2 WT-MEK5	MEKK3 PB1 HTS	MEKK2wt confirm	MEKK2mut confirm	MEKK3 confirm
CCCOc1ccccc1OCC(=O)Nc1cccc(S(=O)(=O)NC2=NCCC2)c1	2	-8	·	·	·	·	·	·
Cc1occc1-c1nnc(SCC(=O)N2CCOCC2)o1	11	14	-18	3.0*[inhibitor]	2.0*[inhibitor]	102	-1	102
Cc1nc(Nc2cnc(/C=C/c3cc(C(=O)Nc4cccc(C(F)(F)F)c4)ccc3C)cn2)cc(N2CCNCC2)n1	·	·	10	136	47*[inhibitor]	128	15	43*
Nc1cc2nc[nH]c2cc1N	6	2	-23	41*[inhibitor]	31*[inhibitor]	76	-18	69*
CC1SC(C)C(=O)N(CC(=O)Nc2ccc3c(c2)OCO3)C1=O (stereo not drawn)	-1	0	-2	101	102	·	·	·
O=C(NC1CC2CCCC(C1)N2Cc1ccccc1)C1CCCCC1 (stereo not drawn)	-4	0	6	130	146*	96	-6	100
Cc1noc(C)c1NC(=O)N(C)C[C@H]1Oc2ccc(NC(=O)NC3CCCCC3)cc2C(=O)N([C@H](C)CO)C[C@@H]1C	-6	-1	·	·	·	·	·	·
O=C(c1ccoc1)N1CCC2(CC1)Oc1ccc(Cl)cc1C(=O)C21CC(c2ccccc2)=NO1 (stereo not drawn)	2	13	2	53	45*[inhibitor]	99	-3	103
CCC(=O)Nc1ccc(Cl)c(NC(=S)NC(=O)COc2ccc(Cl)cc2)c1	-4	17	-1	97	74*[inhibitor]	103	3	103
COc1cc(/C=N/N=C(N)N)ccc1OCc1ccccc1Cl	12	12	35	229*	117	189	41	101
C#CCOCCOCCOCCNc1nc(N2CCN(C(=O)[C@H]([C@@H](C)CC)n3cc([C@@H](N)CC(C)C)nn3)CC2)nc(N2CCN(C(=O)[C@H](Cc3ccc(O)cc3)n3cc([C@@H](N)CC(C)C)nn3)CC2)n1	·	·	35	150*	112	150	30	108
COCCn1c(SCc2ccc(OC)c(F)c2)nc2ccccc2c1=O	6	0	7	134	156*	101	2	103
N#CCCN(C(=O)COC(=O)CSc1ccc(Cl)cc1)c1ccccc1	-1	3	·	·	·	·	·	·
COc1cc(OC)c2ccc(=O)oc2c1C(CC(=O)N1CCCC(C)C1)c1ccc2c(c1)OCO2 (stereo not drawn)	-7	7	-16	84	81	·	·	·
Cc1cccc(NC(=O)CCC(=O)OCC(=O)c2ccc(Oc3ccc([N+](=O)[O-])cc3)cc2)c1	-8	13	-1	94	68*[inhibitor]	103	8	107

Screens as filed in PubChem.
